In all, about 5,500 compounds went through this assay and about 2,000 (36%) were called active. Not shown: some 18% with an inconclusive outcome. The list shows a part of the results. Unmarked numbers belong to inactive results. Rule as the data show it: active = normalized growth mostly below about 0.91 (no sharp cut-off); inconclusive = no clear call, values can overlap the other calls; inactive = mostly above about 0.92.
Assay: chemical genetic growth profiling, strain panel (AID 1159580);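 also: tested at 20 µM; growth read once vehicle control cultures reached saturation at 30 °C; 1 = growth at the plate median or of vehicle wells; lower values mean less growth of the strain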
Conditions: growth OD

For `C#CCCCCCCCCCCCC(O)CC(O)COC(C)=O` (stereo unspecified), the normalized growth (S. cerevisiae deletion strains, locus YKL009W, strain mrt4, stronger effect = lower value) was 0.8 (active), the normalized growth (S. cerevisiae deletion strains, locus YKL068W, stronger effect = lower value) was 0.985 and the normalized growth (S. cerevisiae deletion strains, locus YKL085W, strain MDH1 (second series), stronger effect = lower value) was 0.964. The normalized growth (S. cerevisiae deletion strains, locus YKL085W, strain MDH1, stronger effect = lower value) was 0.964, the normalized growth (S. cerevisiae deletion strains, locus YKL160W, strain elf1, stronger effect = lower value) was 0.864 (active) and the normalized growth (S. cerevisiae deletion strains, locus YKL190W, strain CNB1, stronger effect = lower value) was 0.986. The normalized growth (S. cerevisiae deletion strains, locus YKR001C, strain vps1, stronger effect = lower value) was 0.871 (active), the normalized growth (S. cerevisiae deletion strains, locus YKR026C, strain gcn3, stronger effect = lower value) was 0.843 (active) and the normalized growth (S. cerevisiae deletion strains, locus YKR091W, strain srl3, stronger effect = lower value) was 0.996. The normalized growth (S. cerevisiae deletion strains, locus YLL001W, strain dnm1, stronger effect = lower value) was 0.913, the normalized growth (S. cerevisiae deletion strains, locus YLL026W, stronger effect = lower value) was 0.344 (active) and the normalized growth (S. cerevisiae deletion strains, locus YLL041C, strain sdh2, stronger effect = lower value) was 0.542 (active). The normalized growth (S. cerevisiae deletion strains, locus YLR027C, strain aat2, stronger effect = lower value) was 0.478 (active), the normalized growth (S. cerevisiae deletion strains, locus YLR039C, strain RIC1, stronger effect = lower value) was 0.976 and the normalized growth (S. cerevisiae deletion strains, locus YLR058C, strain SHM2, stronger effect = lower value) was 0.965. The normalized growth (S. cerevisiae deletion strains, locus YLR102C, strain apc9, stronger effect = lower value) was 0.968, the normalized growth (S. cerevisiae deletion strains, locus YLR113W, strain HOG1, stronger effect = lower value) was 0.94 and the normalized growth (S. cerevisiae deletion strains, locus YLR221C, strain rsa3, stronger effect = lower value) was 0.305 (active). The normalized growth (S. cerevisiae deletion strains, locus YLR258W, strain gsy2, stronger effect = lower value) was 0.493 (active), the normalized growth (S. cerevisiae deletion strains, locus YLR262C, strain YPT6 (second series), stronger effect = lower value) was 0.726 (active) and the normalized growth (S. cerevisiae deletion strains, locus YLR262C, strain YPT6, stronger effect = lower value) was 0.962. The normalized growth (S. cerevisiae deletion strains, locus YLR268W, strain sec22, stronger effect = lower value) was 0.927, the normalized growth (S. cerevisiae deletion strains, locus YLR320W, strain mms22, stronger effect = lower value) was 0.647 (active) and the normalized growth (S. cerevisiae deletion strains, locus YLR330W, strain CHS5, stronger effect = lower value) was 0.981. The normalized growth (S. cerevisiae deletion strains, locus YLR342W, strain FKS1 (second series), stronger effect = lower value) was 0.856, the normalized growth (S. cerevisiae deletion strains, locus YLR342W, strain FKS1, stronger effect = lower value) was 0.647 (active) and the normalized growth (S. cerevisiae deletion strains, locus YLR357W, strain rsc2, stronger effect = lower value) was 0.958. It also gave a normalized growth (S. cerevisiae deletion strains, locus YLR370C, strain arc18, stronger effect = lower value) of 0.994, a normalized growth (S. cerevisiae deletion strains, locus YLR371W, strain rom2, stronger effect = lower value) of 0.958 and a normalized growth (S. cerevisiae deletion strains, locus YLR384C, strain iki3, stronger effect = lower value) of 0.967. The normalized growth (S. cerevisiae deletion strains, locus YLR418C, strain cdc73, stronger effect = lower value) was 0.861, the normalized growth (S. cerevisiae deletion strains, locus YML016C, strain PPZ1, stronger effect = lower value) was 0.978 and the normalized growth (S. cerevisiae deletion strains, locus YML032C, strain rad52, stronger effect = lower value) was 0.868 (active). For the same molecule, the normalized growth (S. cerevisiae deletion strains, locus YML120C, strain ndi1, stronger effect = lower value) was 0.171 (active), the normalized growth (S. cerevisiae deletion strains, locus YML124C, strain tub3, stronger effect = lower value) was 0.972 and the normalized growth (S. cerevisiae deletion strains, locus YMR058W, strain fet3, stronger effect = lower value) was 0.749 (active). For the same molecule, the normalized growth (S. cerevisiae deletion strains, locus YMR078C, strain ctf18, stronger effect = lower value) was 0.954, the normalized growth (S. cerevisiae deletion strains, locus YMR125W, strain sto1, stronger effect = lower value) was 0.908 and the normalized growth (S. cerevisiae deletion strains, locus YMR129W, stronger effect = lower value) was 0.316 (active). The normalized growth (S. cerevisiae deletion strains, locus YMR205C, strain PFK2, stronger effect = lower value) was 0.507 (active), the normalized growth (S. cerevisiae deletion strains, locus YMR223W, strain ubp8, stronger effect = lower value) was 0.889 (active) and the normalized growth (S. cerevisiae deletion strains, locus YMR231W, strain pep5, stronger effect = lower value) was 1.01. For the same molecule, the normalized growth (S. cerevisiae deletion strains, locus YMR263W, strain SAP30, stronger effect = lower value) was 0.966, the normalized growth (S. cerevisiae deletion strains, locus YMR307W, strain GAS1, stronger effect = lower value) was 0.885 and the normalized growth (S. cerevisiae deletion strains, locus YNL067W, strain RPL9B, stronger effect = lower value) was 0.928. The normalized growth (S. cerevisiae deletion strains, locus YNL071W, strain lat1, stronger effect = lower value) was 0.208 (active), the normalized growth (S. cerevisiae deletion strains, locus YNL128W, strain TEP1, stronger effect = lower value) was 0.961 and the normalized growth (S. cerevisiae deletion strains, locus YNL153C, strain GIM3, stronger effect = lower value) was 0.994. For the same molecule, the normalized growth (S. cerevisiae deletion strains, locus YNL183C, strain NPR1, stronger effect = lower value) was 0.954, the normalized growth (S. cerevisiae deletion strains, locus YNL209W, strain ssb2, stronger effect = lower value) was 0.886 (active) and the normalized growth (S. cerevisiae deletion strains, locus YNL233W, strain BNI4, stronger effect = lower value) was 0.906. The normalized growth (S. cerevisiae deletion strains, locus YNL248C, strain rpa49, stronger effect = lower value) was 0.84 (active), the normalized growth (S. cerevisiae deletion strains, locus YNL250W, strain rad50, stronger effect = lower value) was 0.946 and the normalized growth (S. cerevisiae deletion strains, locus YNL271C, strain bni1, stronger effect = lower value) was 0.942. The normalized growth (S. cerevisiae deletion strains, locus YNL298W, strain CLA4, stronger effect = lower value) was 0.786 (active), the normalized growth (S. cerevisiae deletion strains, locus YNL307C, strain MCK1, stronger effect = lower value) was 0.744 (active) and the normalized growth (S. cerevisiae deletion strains, locus YNL322C, strain KRE1 (second series), stronger effect = lower value) was 0.633 (active). The normalized growth (S. cerevisiae deletion strains, locus YNL322C, strain KRE1, stronger effect = lower value) was 0.98, the normalized growth (S. cerevisiae deletion strains, locus YNR049C, strain mso1, stronger effect = lower value) was 1.01 and the normalized growth (S. cerevisiae deletion strains, locus YNR052C, strain pop2, stronger effect = lower value) was 0.896 (active). For the same molecule, the normalized growth (S. cerevisiae deletion strains, locus YOL006C, strain TOP1, stronger effect = lower value) was 0.85, the normalized growth (S. cerevisiae deletion strains, locus YOL012C, strain htz1) was 1.07 and the normalized growth (S. cerevisiae deletion strains, locus YOL147C, strain pex11, stronger effect = lower value) was 0.953. The normalized growth (S. cerevisiae deletion strains, locus YOR001W, strain rrp6, stronger effect = lower value) was 0.397 (active), the normalized growth (S. cerevisiae deletion strains, locus YOR061W, strain CKA2, stronger effect = lower value) was 0.893 and the normalized growth (S. cerevisiae deletion strains, locus YOR069W, strain VPS5, stronger effect = lower value) was 0.992. For the same molecule, the normalized growth (S. cerevisiae deletion strains, locus YOR070C, strain gyp1, stronger effect = lower value) was 0.878 (active), the normalized growth (S. cerevisiae deletion strains, locus YOR080W, strain dia2, stronger effect = lower value) was 0.952 and the normalized growth (S. cerevisiae deletion strains, locus YOR083W, strain WHI5, stronger effect = lower value) was 0.866 (active). For the same molecule, the normalized growth (S. cerevisiae deletion strains, locus YOR106W, strain vam3, stronger effect = lower value) was 0.442 (active), the normalized growth (S. cerevisiae deletion strains, locus YOR136W, strain idh2, stronger effect = lower value) was 0.934 and the normalized growth (S. cerevisiae deletion strains, locus YOR144C, strain elg1, stronger effect = lower value) was 0.973. For the same molecule, the normalized growth (S. cerevisiae deletion strains, locus YOR184W, strain ser1, stronger effect = lower value) was 0.774 (active), the normalized growth (S. cerevisiae deletion strains, locus YOR231W, strain MKK1, stronger effect = lower value) was 1.01 and the normalized growth (S. cerevisiae deletion strains, locus YOR265W, strain rbl2, stronger effect = lower value) was 0.926 (active). The normalized growth (S. cerevisiae deletion strains, locus YOR270C, strain vph1, stronger effect = lower value) was 0.506 (active), the normalized growth (S. cerevisiae deletion strains, locus YOR290C, strain snf2, stronger effect = lower value) was 0.899 and the normalized growth (S. cerevisiae deletion strains, locus YOR316C, strain cot1, stronger effect = lower value) was 0.969. For the same molecule, the normalized growth (S. cerevisiae deletion strains, locus YPL051W, strain arl3, stronger effect = lower value) was 0.831 (active), the normalized growth (S. cerevisiae deletion strains, locus YPL055C, strain LGE1, stronger effect = lower value) was 0.904 and the normalized growth (S. cerevisiae deletion strains, locus YPL078C, strain atp4, stronger effect = lower value) was 0.829 (active). For the same molecule, the normalized growth (S. cerevisiae deletion strains, locus YPL106C, strain sse1, stronger effect = lower value) was 0.58 (active), the normalized growth (S. cerevisiae deletion strains, locus YPL240C, strain hsp82, stronger effect = lower value) was 0.342 (active) and the normalized growth (S. cerevisiae deletion strains, locus YPL241C, strain CIN2, stronger effect = lower value) was 0.983. For the same molecule, the normalized growth (S. cerevisiae deletion strains, locus YPL256C, strain CLN2, stronger effect = lower value) was 0.981, the normalized growth (S. cerevisiae deletion strains, locus YPR119W, strain clb2, stronger effect = lower value) was 0.97 and the normalized growth (S. cerevisiae deletion strains, locus YPR141C, strain kar3, stronger effect = lower value) was 0.979. The normalized growth (S. cerevisiae deletion strains, locus YPR163C, strain tif3, stronger effect = lower value) was 0.961, the normalized growth (S. cerevisiae deletion strains, locus YPR167C, strain met16, stronger effect = lower value) was 0.969 and the normalized growth (S. cerevisiae deletion strains, strain wtn01, stronger effect = lower value) was 0.928. The normalized growth (S. cerevisiae strains, strain wild type, stronger effect = lower value) was 0.97.
